Data published in the supplement of paper PMC10646978.
± gives the standard deviation.

Legend:
Settings in all cases: modulator concentration 10 µM
[1] = tested on: RAW-Dual (murine macrophage reporter line); assay: NF-kB reporter (SEAP) activity fold change vs agonist alone; higher = enhanced NF-kB activity
Procedure, shortened: (§1)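 RAW-Dual murine macrophage reporter cells were seeded at 50 000 per well in 384-well plates and pre-incubated 1 hour at 37 °C with compound pin-transferred to 10 μM final. After 1 hour, a PRR agonist was added and cells incubated overnight. Supernatant NF-κB (SEAP, QUANTI-Blue, 620 nm absorbance) and IRF (Lucia luciferase, QUANTI-Luc, luminescence) signals were divided by the mean agonist-only control on the same plate to give fold change. Two replicate plates were averaged, with errors by propagation.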

[2] = tested on: RAW-Dual (murine macrophage reporter line); assay: IRF reporter (Lucia luciferase) activity fold change vs agonist alone; higher = enhanced IRF activity
Procedure, shortened: as §1

[3] = tested on: RAW-Dual (murine macrophage reporter line); assay: viability score (confluency relative to resting cells, overnight) (fraction); higher = more viable, active = viable (0.7 or more)
Procedure, shortened: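 RAW-Dual macrophages in 384-well plates were exposed overnight to compound at 10 μM final. Confluency was imaged with IncuCyte, and two confluency masks were generated with IncuCyte software over all imaged wells. The viability score is confluency expressed relative to resting cells. Compounds were called viable if both masks exceeded 70% of resting cells.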

[4] = agonist: CpG ODN 1826 0.5 ug/mL

| Compound | NF-kB reporter [1, 4] | NF-kB reporter ([1]; agonist: LPS 0.1 ug/mL) | NF-kB reporter ([1]; agonist: MPLA […]) | IRF reporter ([2]; agonist: 3'3'-cGAMP 10 ug/mL) | IRF reporter ([2]; agonist: LPS 0.1 ug/mL) | IRF reporter ([2]; agonist: MPLA […]) | viability score [3] |
| --- | --- | --- | --- | --- | --- | --- | --- |
| CC1CN(Cc2ccccn2)CCC1=O (configuration not stated) | 0.988 ± 0.11 | 0.993 ± 0.064 | 1.03 ± 0.062 | 0.978 ± 0.027 | 1.58 ± 0.23 | 1.17 ± 0.12 | 1.01 (active) |
| COc1ccc(C(=O)Nc2ccc(Br)c(C)c2)cc1 | 1.03 ± 0.089 | 1.1 ± 0.088 | 1.1 ± 0.038 | 0.767 ± 0.029 | 1.01 ± 0.098 | 1.2 ± 0.14 | 1 (active) |
| O=c1[nH]cnc2scc(-c3ccc(Br)cc3)c12 | 0.924 ± 0.067 | 1.08 ± 0.073 | 1.03 ± 0.061 | 1.14 ± 0.042 | 1.65 ± 0.13 | 1.29 ± 0.16 | 0.975 (active) |
| CC(NC(=O)c1nc2ccccc2[nH]1)c1ccc(Br)cc1 (configuration not stated) | 1.07 ± 0.11 | 0.938 ± 0.061 | 0.985 ± 0.047 | 1 ± 0.14 | 1 ± 0.073 | 1.13 ± 0.19 | 1 (active) |
| CNC(=O)Cc1cn(Cc2ccccc2)c2ccccc12 | 0.809 ± 0.19 | 1.11 ± 0.12 | 1.11 ± 0.082 | 0.947 ± 0.038 | 0.977 ± 0.11 | 1.05 ± 0.12 | 0.999 (active) |
| NS(=O)(=O)c1ccc2c(c1)CCCC2 | 0.512 ± 0.11 | 0.806 ± 0.22 | 0.661 ± 0.15 | 0.932 ± 0.057 | 0.925 ± 0.073 | 0.957 ± 0.3 | 0.863 (active) |
| Cc1c(OCC(F)(F)F)ccnc1CS(=O)c1nc2ccccc2[nH]1 (configuration not stated) | 1 ± 0.16 | 0.915 ± 0.28 | 0.929 ± 0.063 | 0.699 ± 0.037 | 1.11 ± 0.3 | 1.07 ± 0.096 | 0.984 (active) |
| COCCCN1C(=O)C(=Cc2ccc(-c3ccc(Cl)cc3Cl)o2)SC1=S | 0.954 ± 0.054 | 1.01 ± 0.082 | 0.96 ± 0.036 | 1.02 ± 0.052 | 1.01 ± 0.099 | 0.998 ± 0.25 | 1 (active) |
| O=C(Nc1ccc(Br)cc1)c1cccc(S(=O)(=O)NC2CCCCC2)c1 | 0.746 ± 0.057 | 0.846 ± 0.076 | 1.24 ± 0.035 | 0.527 ± 0.019 | 1.04 ± 0.14 | 1 ± 0.17 | 0.983 (active) |
| Cc1cccc(OCCCSc2nc3ccccc3[nH]2)c1 | 0.919 ± 0.076 | 0.973 ± 0.11 | 1.14 ± 0.11 | 0.671 ± 0.021 | 1.28 ± 0.21 | 1.39 ± 0.24 | 0.949 (active) |
| CN(C)c1ccc(C=C(C#N)c2nc(-c3cc4ccccc4oc3=O)cs2)cc1 | 0.972 ± 0.057 | 1.04 ± 0.13 | 0.955 ± 0.079 | 0.86 ± 0.03 | 1.36 ± 0.091 | 1.15 ± 0.24 | 1.01 (active) |
| COC(=O)c1cc(OC)c(=O)c2c(OC)c(OC)ccc2c1 | 1.08 ± 0.33 | 0.981 ± 0.059 | 0.931 ± 0.1 | 0.743 ± 0.03 | 1.02 ± 0.22 | 0.884 ± 0.088 | 0.984 (active) |
| Cc1cncc(CN2CCC(=C3c4ccc(Cl)cc4CCc4cccnc43)CC2)c1.O=C(O)/C=C/C(=O)O | 1.46 ± 0.14 | 1.19 ± 0.096 | 1.73 ± 0.23 | 0.931 ± 0.097 | 0.799 ± 0.092 | 1.29 ± 0.16 | 1 (active) |
| CC(C)(C)C1CCc2c(sc(NC(=O)c3cccs3)c2C(=O)N2CCCC2)C1 (configuration not stated) | 0.93 ± 0.073 | 1.06 ± 0.061 | 0.993 ± 0.13 | 0.984 ± 0.027 | 1.14 ± 0.12 | 1.03 ± 0.068 | 1.01 (active) |
| Brc1ccc(-c2cc(-c3ccccc3)nc(N3CCOCC3)n2)cc1 | 0.81 ± 0.087 | 0.995 ± 0.11 | 1.12 ± 0.13 | 0.977 ± 0.059 | 1.35 ± 0.25 | 1.59 ± 0.38 | 1.01 (active) |
| CC(Cc1ccc(O)c(O)c1)C(C)Cc1ccc(O)c(O)c1 (configuration not stated) | 1.16 ± 0.31 | 0.645 ± 0.057 | 1.31 ± 0.094 | 0.0338 ± 0.0028 | 0.509 ± 0.062 | 0.544 ± 0.055 | 0.618 (inactive) |
| Cc1c(C(=O)Nc2ccc(N3C[C@@H](C)O[C@@H](C)C3)nc2)cccc1-c1ccc(OC(F)(F)F)cc1 | 1.25 ± 0.17 | 1.13 ± 0.2 | 1.64 ± 0.18 | 0.412 ± 0.024 | 1.13 ± 0.13 | 1.37 ± 0.1 | 0.824 (active) |
| Clc1ccc(Nc2nc3nonc3nc2NC2C3CC4CC(C3)CC2C4)cc1 (configuration not stated) | 1.15 ± 0.12 | 1.15 ± 0.07 | 1.2 ± 0.096 | 0.702 ± 0.27 | 1.32 ± 0.17 | 1.15 ± 0.16 | 0.931 (active) |
| O=C(NNC(=O)c1sc2cc(F)ccc2c1Cl)Nc1ccc(Cl)cc1 | 1.02 ± 0.081 | 0.995 ± 0.086 | 1.05 ± 0.053 | 0.926 ± 0.15 | 1.02 ± 0.048 | 1.12 ± 0.091 | 1 (active) |
| NCC1OC(OC2C(CO)OC(OC3C(O)C(N)CC(N)C3OC3OC(CN)C(O)C(O)C3N)C2O)C(N)C(O)C1O.O=S(=O)(O)O (configuration not stated) | 1.21 ± 0.096 | 1.01 ± 0.074 | 1.13 ± 0.12 | 0.993 ± 0.031 | 1.22 ± 0.12 | 1.29 ± 0.18 | 1.02 (active) |
| CC(=O)Nc1ccc(C(=O)CSc2nnc[nH]2)cc1 | 0.771 ± 0.06 | 0.877 ± 0.072 | 1.01 ± 0.087 | 0.916 ± 0.045 | 1.33 ± 0.086 | 1.47 ± 0.14 | 1.01 (active) |
| CC1CCC2C(C)(CO)C(O)CCC2(C)C12CCC(CO)(CCO)O2 (configuration not stated) | 0.983 ± 0.073 | 0.945 ± 0.049 | 1.02 ± 0.033 | 0.99 ± 0.11 | 0.949 ± 0.048 | 0.952 ± 0.076 | 1 (active) |
| COc1ccc2c(c1)c(=O)oc1cc(OCc3cccc(C(F)(F)F)c3)ccc12 | 1.03 ± 0.076 | 1.01 ± 0.1 | 1.04 ± 0.027 | 0.998 ± 0.047 | 0.97 ± 0.046 | 1.11 ± 0.11 | 0.995 (active) |
| CC(C)Oc1ccc(C(=O)N2CCC(c3ccccc3)S(=O)(=O)CC2)cn1 (configuration not stated) | 1.06 ± 0.08 | 0.861 ± 0.13 | 0.998 ± 0.052 | 0.921 ± 0.054 | 1.03 ± 0.049 | 0.968 ± 0.13 | 0.989 (active) |
| Cc1ccccc1C(=O)N(Cc1cccnc1)c1nc2c(F)cccc2s1 | 0.288 ± 0.019 | 0.749 ± 0.063 | 0.645 ± 0.038 | 1.34 ± 0.06 | 1.06 ± 0.11 | 0.952 ± 0.093 | 0.984 (active) |
| COc1ccc(CC(=O)Nc2ccc(C)c(N3CCCCC3=O)c2)cc1OC | 1.42 ± 0.34 | 1.18 ± 0.09 | 1.06 ± 0.071 | 0.937 ± 0.059 | 0.98 ± 0.14 | 1.06 ± 0.12 | 1 (active) |
